What all share (format): functional
Test [1] relates to Plasmodium falciparum. The experiment in a line: GSK_TCMDC: Inhibition of Plasmodium falciparum 3D7 in whole red blood cells, using parasite LDH activity as an index of growth. Test compounds present at 2uM.
For test [2], the system named is Plasmodium falciparum. Put plainly: GSK_TCMDC: Inhibition of Plasmodium falciparum Dd2 in whole red blood cells, using parasite LDH activity as an index of growth. Test compounds present at 2uM.
The subject of test [3] is HepG2. The experiment in a line: GSK_TCMDC: Percent inhibition of human HepG2 cell line. Test compounds present at 10uM.

SMILES strings stand for the structures.

Consider 31 molecules from ChEMBL document CHEMBL1157539, “Thousands of chemical starting points for antimalarial lead identification” (Nature, 2010).

Broadly, the Inhibition is the relative decrease from the control value, in per cent. Turning to `COc1ccc(Br)cc1/C=C/C(=O)Nc1ccc(C2CCCN(C)C2)cc1.O=CO` (stereo not drawn), the Inhibition worked out at 100% in test [1], 35% in test [2] and 18% in test [3].
The matching figures for `O=C(Nc1ccc2c(c1)OCCO2)c1cc(-c2cccnc2)nc2ccc(Cl)cc12`: 95%, 27% and 2%.
Turning to `CN1CCN(c2cc3c(cc2Cl)CCN3C(=O)Cc2ccc(NC(=O)Nc3cccc4ccccc34)cc2)CC1`, the figures for the Inhibition in test [1], in test [2] and in test [3] were 92%, 18% and 12%, respectively.
Consider `O=[N+]([O-])c1cc(/C=N/Nc2nc3nonc3nc2Nc2ccc(F)cc2)c(Cl)cc1Cl`, for which the Inhibition was found to be 98% in test [1], 13% in test [2] and 5% in test [3].
The like results for `CCOC(=O)c1c(C)n(-c2ccc(Cl)cc2)c2ccc(OC(=O)C=Cc3ccccc3)cc12` were, in that order, 99%, 92% and 3%.
The like results for `CCCNCc1ccc(-c2ccc(CN(CCOC)C(=O)c3ccc([N+](=O)[O-])c(C)c3)cc2)nc1.O=C(O)C(F)(F)F` were, in that order, 97%, 23% and 2%.
The matching figures for `CCCCCCNc1c2ccccc2nc2ccccc12.Cl`: 97%, 32% and 24%.
`O=C(/C=C/c1ccc(-c2nc3ccc(Cl)cc3[nH]2)cc1)NCc1cccc(F)c1`: the Inhibition in test [1] turned out to be 99%; in test [2], 68%; in test [3] it was 1%.
The matching figures for `Cl.Oc1ccc2ccccc2c1CNC1CCCCCC1`: 83%, 33% and 9%.
The like results for `CCCCCCCCCN(CCC)C(=O)[C@@H]1OC(C(=O)OC(c2ccccc2)c2ccccc2)=C[C@H](NC(=O)OC(C)(C)C)[C@H]1NC(C)=O` were, in that order, 91%, 49% and 0%.
The matching figures for `COc1ccccc1C1CCN(CCCCNC(=O)c2ccc(/C=C/c3cc(Cl)cc(Cl)c3)cc2)CC1`: 96%, 30% and 36%.
As to `CCc1cccc(OCC2CCCN(c3ccc(C(=O)NC4CC4)cn3)C2)c1` (stereo not drawn), the Inhibition in test [1] amounted to 94%; in test [2], 73%; in test [3] it was 0%.
The matching figures for `COc1ccc(CN(C)CCCOc2ccc(NC(=O)c3cccc4c(=O)c5cccc(F)c5[nH]c34)cc2)cc1OC`: 100%, 96% and 6%.
The matching figures for `CC(C)c1ccc(CN2CCC(NC(=O)c3ccc(-c4ccccc4F)s3)CC2)cc1.O=C(O)C(F)(F)F`: 81%, 13% and 46%.
Consider `N#Cc1cccc(NC(=O)Nc2ccc(-c3cccc(-c4nc5cc(F)ccc5[nH]4)c3)cc2)c1`, for which the Inhibition in test [1] was 100%; in test [2], 100%; in test [3] it was 64%.
Take `CCCCNC(=O)[C@@H]1CCCN1C(=O)c1ccc(O)c(-c2ccc(Cl)c(Cl)c2)c1`: the figures for the Inhibition in test [1], in test [2] and in test [3] were 98%, 92% and 0%, respectively.
Consider `CCCNC[C@@H](O)[C@H](Cc1ccccc1)NC(=O)c1cc(NCC)cc(N2CCCCS2(=O)=O)c1.Cl`, for which the values for the Inhibition in test [1], in test [2] and in test [3] were 97%, 74% and 0%, respectively.
Turning to `CCNc1cc(C(=O)N[C@@H](Cc2ccccc2)[C@H](O)CNCc2cc(OC)cc(OC)c2)cc(N2CCCS2(=O)=O)c1.Cl`, the Inhibition in test [1] is on record as 99%; in test [2], 86%; in test [3], 0%.
The like results for `COc1ccc2[nH]ccc(=NN=Cc3ccncc3)c2c1` were, in that order, 99%, 95% and 4%.
The like results for `CN1CCCN(Cc2ccc(-c3cccc(NC(=O)c4ccc(F)cc4)c3)cc2)CC1.O=C(O)C(F)(F)F` were, in that order, 89%, 8% and 29%.
The matching figures for `OC(CNCc1ccco1)Cn1c2ccc(Br)cc2c2cc(Br)ccc21` (stereo not drawn): 92%, 72% and 10%.
Consider `O=[N+]([O-])c1cccc(NC(=S)N2CCCN(Cc3ccc(Cl)cc3Cl)CC2)c1`, for which the Inhibition in test [1] stood at 94%; in test [2], 50%; in test [3] it was 3%.
The matching figures for `Cc1cccc(Oc2cccc3[nH]nc(N)c23)c1`: 85%, 0% and 6%.
The like results for `Cc1nc(-c2nc(N3CCC(C(N)=O)CC3)ncc2-c2ccsc2)sc1C` were, in that order, 93%, 33% and 0%.
The matching figures for `CN(C(=O)c1ccc(Br)cc1)c1ccccc1[N+](=O)[O-]`: 96%, 0% and 3%.
In the case of `COc1ccccc1CNC(=O)c1cc(C2CC2)nc2c1cnn2C(C)C`, the values for the Inhibition in test [1], in test [2] and in test [3] were 94%, 92% and 47%, respectively.
Turning to `O=CO.c1ccc(-c2ccc(CNCCCNc3nc4ccccc4[nH]3)cc2)cc1`, the results for the Inhibition in test [1], in test [2] and in test [3] were 95%, 0% and 20%, respectively.
The like results for `CCN(CC)CCN(Cc1ccc(-c2ccc(C(F)(F)F)cc2)cc1)C(=O)c1ccc(-c2ccc(C#N)cc2)cc1` were, in that order, 89%, 31% and 38%.
Regarding `COc1ccc2nc(C)cc(Nc3ccc(N4CCN(C)CC4)cc3)c2c1`, the Inhibition in test [1] is 100%; in test [2], 3%; in test [3], 1%.
The like results for `COc1ccc(-c2cccc(NC(=O)c3cccc(Cl)c3)c2)cc1CN1CCNCC1.O=C(O)C(F)(F)F` were, in that order, 100%, 52% and 29%.
The like results for `COc1ccc(NC(=O)[C@H](Cc2ccccc2)Nc2cc(C)nc(NCCc3ccccc3OC)n2)cc1.O=C(O)C(F)(F)F` were, in that order, 100%, 83% and 10%.
